Experiment [1] is described as follows: qHTS assay to identify small molecule agonists of H2AX (AID 1224845; active = well fitted activation curve with a large enough effect in the signal ratio in the repeat runs, not every such curve was filed as active; the % refers to the signal ratio; also: potency is read from the fitted curve at half-maximal effect). The essentials: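 Wild-type CHO-K1 cells plated overnight, then exposed 3 hr at 37C to compounds at 15 concentrations (0.76% DMSO). Lysed, then HTRF anti-pH2AX(S139)-cryptate/anti-H2AX-d2 detection after 24 hr at room temperature; emissions 665 and 620 nm.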
(In general: In qHTS, concentration-response curves come from the screen itself.)

Experiment [2] is described as follows: qHTS assay to identify small molecule agonists of H2AX - cell viability counter screen (AID 1224847; calls by dose curve; also: nearly all actives have a fitted effect of over 30% in size; also: potency is read from the fitted curve at half-maximal effect). The method in brief:
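Wild-type CHO-K1 cells (10% FBS medium) were plated overnight at 37C, exposed to compounds at 15 concentrations for 3 hr at 37C (0.76% DMSO final), and viability was read as CellTiter-Glo luminescence after 30 min at room temperature.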

Experiment [3] is described as follows: qHTS assay to identify small molecule antagonists of the estrogen related receptor (ERR) signaling pathway from Tox21 library (AID 1224848). Also: nearly all actives have a fitted effect of over 50% in size. Also: potency is read from the fitted curve at half-maximal effect. The method in brief:
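Screening used an ERR reporter line supplied by NTP, exposed for 18 h at 37 C to library compounds delivered in DMSO. Signal was luciferase luminescence developed with ONE-Glo at room temperature for 30 min.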

Experiment [4] can be described thus: qHTS RealTime-Glo MT Cell Viability Assay in HepG2 cells - 24 hour (AID 1224867). Also: nearly all actives have a fitted effect of over 50% in size. Also: potency is read from the fitted curve at half-maximal effect. The method in brief:
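Cell number in HepG2 cultures estimated from NanoLuc luminescence generated by metabolic reduction of a prosubstrate by living cells. The homogeneous, nonlytic format allowed repeated reads at 0, 8, 16, 24, 32 and 40 h of compound exposure.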

A short description of experiment [5]: qHTS RealTime-Glo MT Cell Viability Assay in HepG2 cells - 40 hour (AID 1224870). Also: nearly all actives have a fitted effect of over 50% in size. Also: potency is read from the fitted curve at half-maximal effect. The method in brief: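 HepG2 cells mixed with RealTime-Glo MT reagents (NanoLuc plus cell-permeant prosubstrate) were seeded at 600 cells/well, incubated 5 h at 37 C/5% CO2, then pinned with compounds in DMSO; nonlytic luminescence tracked viability during 40 h treatment.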
Experiment [6] can be described thus: A CellTox Green Cytotoxicity Assay to monitor cytotoxicity in HEK293 cells - 40 hour (AID 1224871). Also: nearly all actives have a fitted effect of over 45% in size. Also: potency is read from the fitted curve at half-maximal effect. The method in brief:
(§1)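 HEK293 cells premixed with CellTox Green dye were seeded at 600 cells/well and left 5 h at 37 C/5% CO2 before pin transfer of 23 nL compound in DMSO. Fluorescence from dye bound to dead-cell DNA was read during 40 h treatment.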

Experiment [7] is described as follows: qHTS RealTime-Glo MT Cell Viability Assay in HEK293 cells - 32 hour (AID 1224868). Also: nearly all actives have a fitted effect of over 50% in size. Also: potency is read from the fitted curve at half-maximal effect. The essentials: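 Homogeneous bioluminescent viability format in HEK293 cells (600 cells/well). Following 5 h at 37 C/5% CO2, 23 nL compound was pintooled; the signal was measured repeatedly during 40 h incubation.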
A short description of experiment [8]: A CellTox Green Cytotoxicity Assay to monitor cytotoxicity in HEK293 cells - 0 hour (AID 1224869). Also: nearly all actives have a fitted effect of over 50% in size. The method in brief: as §1
Experiment [9] in a line: qHTS assay to identify small molecule agonists of the estrogen related receptor (ERR) signaling pathway from Tox21 library (AID 1224849; calls by dose curve; also: nearly all actives have a fitted effect of over 15% in size). The conditions noted are these: ERR reporter cell line, ONE-Glo luciferase, 18 h; at 92.4 µM (top of the series) unless noted. The essentials:
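ERR reporter cell line (NTP) seeded, rested 6 h at 37 C/5% CO2, then pinned with Tox21 compounds in DMSO. After 18 h at 37 C, ONE-Glo luciferase luminescence was read following 30 min at room temperature.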

We go through 21 molecules from PubChem BioAssay (Tox21).

The structures appear in SMILES notation. Several values for one entry are separate records, joined by “and”; a condition that tells them apart may be missing. Equal entries are not always repeated. Unmarked numbers belong to inactive results. Results filed as inconclusive are left out. Activity calls are given as the source filed them. Unless noted, calls follow the shape of the dose curve; as a rule, active = well fitted curve in the direction sought with a large enough effect in the repeat runs; inconclusive = weak or mixed curves; inactive = no such curve, though single readings can be large; an effect the other way counts as inactive or inconclusive.
% is scaled to controls: 0 for no effect and ±100 for the full control effect.

On to `COc1c(C)c2c(c(O)c1C/C=C(\C)CCC(=O)O)C(=O)OC2`, for which the Potency in [1] is 0.875 µM (active). Besides, the Potency result in experiment [2], in experiment [3], in [4], in experiment [5] and in experiment [6] was “inactive” in each case.
Consider `CCCCCCCCn1sc(Cl)c(Cl)c1=O`, for which the Potency entry in experiment [1] and in [8] was “inactive” each time. The Potency in experiment [2] is 8 µM (active); in experiment [4] it was 4.9 µM (active); in [7], 3.89 µM (active); in experiment [5], 6.92 µM (active); in [6] it was 1.95 µM (active).
With `Oc1cc2ccccc2c2ccccc12`, the Potency in [1] was 17.9 µM (active); in experiment [2], 28.4 µM (active); in experiment [4], 11 µM (active); in experiment [7], 11 µM (active); in experiment [5], 11 µM (active); in experiment [6] it was 15.5 µM (active). The Potency result in experiment [8] was “inactive”.
Turning to `CC(=O)SC[C@@H](Cc1ccccc1)C(=O)NCC(=O)OCc1ccccc1`, the Potency result in experiment [1], in [2], in [4], in experiment [7], in [8] and in [5] was “inactive” in each case. Further, the Potency entry in experiment [6] was “inactive”.
As for `Cc1oc(-c2ccccc2)nc1CCC(=O)c1ccc(CC2SC(=O)NC2=O)cc1` (configuration not stated), the Potency result in experiment [1], in experiment [2], in [4], in [7], in experiment [8] and in [5] was “inactive” throughout. Besides, in experiment [6], the Potency entry was “inactive”. The activity change, positive = activation in experiment [9] was -19.2% [at 42.5 µM].
On to `CCN(C(=O)c1cc(C)cc(OC[C@H](C)Nc2ccncc2)c1)C(C)C`, for which the Potency result in experiment [1], in [2], in experiment [4], in experiment [7], in experiment [8] and in [5] was “inactive” each time.
Regarding `CCc1cc(SCc2sc(-c3ccc(C(F)(F)F)cc3)nc2CN2CCN(c3ccc(OC)cc3)CC2)ccc1OCC(=O)O`, the Potency in [1] was 50.5 µM (active); in experiment [2], 89.8 µM (active); in experiment [3], 17.2 µM (active); in experiment [7], 19.5 µM (active). In addition, the activity change, positive = activation in experiment [9] was -62.5%. Moreover, the Potency entry in experiment [8] and in [5] was “inactive” in each case.
`Cc1onc(-c2ccccc2Cl)c1C(=O)N[C@@H]1C(=O)N2[C@@H]1SC(C)(C)[C@@H]2C(=O)O`: the Potency entry in [1], in experiment [2], in [4], in experiment [7], in experiment [8] and in experiment [5] was “inactive” throughout.
As for `CCCCCCCCOC(=O)c1ccc(O)cc1`, the Potency result in experiment [1], in [4], in experiment [8] and in experiment [5] was “inactive” in each case. For the same molecule, the Potency is 89.5 µM (active) and 101 µM (active) in experiment [2]; 27.4 µM (active) in experiment [7]; 38.8 µM (active) and 49 µM (active) in [6].
Take `O=C(Nc1cccc([N+](=O)[O-])c1)c1cc2ccccc2cc1O`: the Potency result in experiment [1], in [4], in [8], in [5] and in experiment [6] was “inactive” in each case. In addition, the Potency in experiment [2] was 11.3 µM (active). In addition, the activity change, positive = activation in experiment [9] was -21.9%.
In the case of `COC(=O)C1=C(C)NC(C)=C(C(=O)OCCc2ccc(N3CCN(C(c4ccccc4)c4ccccc4)CC3)cc2)C1c1cccc([N+](=O)[O-])c1` (configuration not stated), the Potency entry in experiment [1], in experiment [2], in experiment [4], in [7], in experiment [8] and in [5] was “inactive” each time. Besides, the Potency result in experiment [6] was “inactive”.
Turning to `C[n+]1ccn(Cc2ccccc2)c1`, the Potency entry in experiment [1], in experiment [2], in [4] and in experiment [5] was “inactive” each time. Besides, the activity change, positive = activation in [9] was -31.8%.
Turning to `CCCCCCCCCCCCCCCCCC[N+](C)(C)C`, the Potency entry in [1] and in experiment [8] was “inactive” each time. Also, the Potency in experiment [2] is 90.1 µM (active); in experiment [3] it was 24.4 µM (active); in experiment [7] it was 7.79 µM (active); in experiment [6], 21.9 µM (active). In [9], the activity change, positive = activation was -79.1%.
As to `CCOc1nc2cccc(C(=O)OC(C)OC(=O)OC3CCCCC3)c2n1Cc1ccc(-c2ccccc2-c2nn[nH]n2)cc1` (configuration not stated), the Potency in experiment [1] was 45 µM (active); in experiment [2], 63.5 µM (active); in [3] it was 34.3 µM (active); in experiment [7] it was 9.76 µM (active); in experiment [6], 30.9 µM (active). The activity change, positive = activation in experiment [9] is -65.4%. The Potency entry in experiment [8] was “inactive”.
`COc1ccc(CN2CCN(C(c3ccc(F)cc3)c3ccc(F)cc3)CC2)c(OC)c1OC`: the Potency result in [1] and in experiment [8] was “inactive” throughout. Further, the Potency in experiment [2] is 49.2 µM (active); in [3], 13.3 µM (active); in [7], 16.9 µM (active); in experiment [6], 4.77 µM (active). In experiment [9], the activity change, positive = activation is -66.6% [at 42.5 µM].
Consider `CC(C)=CCOc1ccc(/C=C/C(=O)c2ccc(OCC=C(C)C)cc2OCC(=O)O)cc1`, for which the Potency result in experiment [1], in experiment [2], in [4], in experiment [7], in experiment [8] and in experiment [5] was “inactive” each time. For the same molecule, the Potency result in [6] was “inactive”. Further, in [9], the activity change, positive = activation is -23.7% [at 42.5 µM].
`CCCN(CCC)C(=O)C(CCC(=O)OCCCN1CCN(CCOC(=O)Cc2c(C)n(C(=O)c3ccc(Cl)cc3)c3ccc(OC)cc23)CC1)NC(=O)c1ccccc1` (configuration not stated): the Potency result in experiment [1], in experiment [2], in experiment [8], in experiment [5] and in experiment [6] was “inactive” in each case. Moreover, in experiment [3], the Potency was 29.8 µM (active). Also, the activity change, positive = activation in [9] was -47.5% [at 42.5 µM].
For `Cc1c(C)c2c(c(C)c1OC(=O)CCC(=O)O)CC[C@@](C)(CCC[C@H](C)CCC[C@H](C)CCCC(C)C)O2`, the Potency entry in [1], in [2], in experiment [3] and in [8] was “inactive” in each case. For the same molecule, in experiment [9], the activity change, positive = activation is -23.6%. In addition, in experiment [5], the Potency is 55.6 µM (active).
Consider `CCOc1ccc2nc3cc(N)ccc3c(N)c2c1`, for which the Potency entry in experiment [1], in experiment [2] and in experiment [8] was “inactive” each time. The Potency is 10.7 µM (active) in [4], 15.1 µM (active) in experiment [7] and 8.49 µM (active) in experiment [5].
On to `CC(C)(C)c1ccc(C(=O)CCCN2CCC(OC(c3ccccc3)c3ccccc3)CC2)cc1`, for which the Potency result in experiment [1] is “inactive”. The Potency was 55.2 µM (active) in [2]; 21.3 µM (active) in experiment [4]; 9.52 µM (active) in [7]; 19 µM (active) in [5]; 23.9 µM (active) in [6].
For the molecule `CN(C)[C@@H]1C(=O)C(C(N)=O)=C(O)[C@@]2(O)C(=O)C3=C(O)c4c(O)cccc4C[C@H]3C[C@@H]12`, the Potency result in experiment [1], in experiment [2], in experiment [4], in experiment [7], in [8] and in [5] was “inactive” in each case. The Potency result in [6] is “inactive”. Besides, the activity change, positive = activation in experiment [9] was -27.8% [at 42.5 µM].
